From PubChem BioAssay
Hits are enriched below; roughly 7.3% of the tested compounds scored in any of these assays.
AmpC detergent: blocks E. coli AmpC beta-lactamase in detergent assay | P00811 | AmpC hydrolysis of nitrocefin, absorbance 480 nm, 0.01% Triton | Potency, µM (top dose mostly 114 µM), inactives show at the highest dose activity change, negative = inhibition, most hits filed as inhibitors | actives 0.041% (n = 370,000);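 further: potency means the concentration at half of the fitted maximal effect; 0% = no-compound wells and -100% = no-enzyme wells; nearly all actives have a fitted effect of over 25% in size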
Target sequence (P00811 whole entry, looked up): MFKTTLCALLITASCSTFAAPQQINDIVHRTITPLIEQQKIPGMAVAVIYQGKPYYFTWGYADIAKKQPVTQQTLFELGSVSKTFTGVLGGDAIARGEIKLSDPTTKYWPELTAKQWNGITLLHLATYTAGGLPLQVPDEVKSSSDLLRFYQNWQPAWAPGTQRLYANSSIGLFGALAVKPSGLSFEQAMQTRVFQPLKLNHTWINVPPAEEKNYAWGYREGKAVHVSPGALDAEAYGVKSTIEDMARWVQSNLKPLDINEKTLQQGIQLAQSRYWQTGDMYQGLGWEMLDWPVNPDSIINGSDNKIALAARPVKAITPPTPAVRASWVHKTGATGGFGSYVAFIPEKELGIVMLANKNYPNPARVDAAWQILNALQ
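AmpC (5.3 nM in the dispensed reagent) in 20 mM phosphate pH 7.0 with 0.01% (detergent screen) or 0.0001% Triton X-100 was preincubated with compounds for 15 min at room temperature. Nitrocefin was then added from an 800 uM solution, and hydrolysis was followed at 480 nm.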
AmpC inh no detg: AmpC beta-lactamase inhibition without detergent; actives 0.52% (n = 330,000); AmpC nitrocefin hydrolysis, absorbance 480 nm, 0.0001% Triton; P00811; Potency, µM (doses to about 57.1 µM), inactives show at the highest dose activity change, negative = inhibition, actives largely listed as inhibitors;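 further: potency means the concentration at half of the fitted maximal effect; plate controls were no compound for no effect and no enzyme for full effect; nearly all actives have a fitted effect of over 20% in size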
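AmpC (5.3 nM in the dispensed reagent) in 20 mM phosphate pH 7.0 with 0.01% (detergent screen) or 0.0001% Triton X-100 was preincubated with compounds for 15 min at room temperature. Nitrocefin was then added from an 800 uM solution, and hydrolysis was followed at 480 nm.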
FMDV inh: foot and mouth disease virus antiviral activity | FMDV antiviral cell-based qHTS | Potency, µM (series often up to 57.9 µM), inactives show at the top dose activity change, negative = inhibition, most hits filed as inhibitors | actives 1.2% (n = 410,000); calls by dose curve; tested in HEK293T cells; further: read-out not given here; potency means the concentration at half of the fitted maximal effect; nearly all actives have a fitted effect of over 45% in size
HCMV inh: blocks human cytomegalovirus replication; actives 4.5% (n = 410,000); AID 1259415; activity change, negative = inhibition, % at 57.5 µM; HFF cells, HCMV-luciferase reporter, 72 h; active compounds read low; in the data active means activity change below about -60%; inconclusive means no clear call, values can overlap the other calls; inactive means above about -39%
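Human foreskin fibroblasts infected with luciferase-reporter HCMV at MOI 1 PFU/cell, compounds at two doses. Luciferase measured 72 h post infection; normalized to buffer-only basal and Salinomycin (10uM) controls.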
HCV inh: blocks hepatitis C virus; actives 3.4% (n = 340,000); Huh7.5.1 HCVcc-Cre infection, luciferase reporter, 44 h; Potency, µM (highest dose often 41.8 µM), without a hit: at the top dose activity change, negative = inhibition, hits mostly inhibitors; further: potency means the concentration at half of the fitted maximal effect
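Antiviral activity was scored by luciferase reporter output from cells infected with HCVcc-Cre (~0.5 moi) in presence of compound, 44 h infection period, cells seeded 1,000/well 4 h prior.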
Numbers without * were called inactive; ? = inconclusive; nt = no result shown. Unless noted, the call rests on the fitted dose curve; in most records, active means well fitted curve in the direction sought with a large enough effect; inconclusive means small, poorly fitted or top-dose-only effect, or another doubt; inactive means no such curve, though single readings can be large; an effect the other way counts as inactive or inconclusive. Unless noted, on the % scale 0 is the no-effect control and ±100 the full control effect.

SMILES	AmpC detergent	AmpC inh no detg	FMDV inh	HCMV inh	HCV inh
CC1(Cc2ccccc2OC(F)(F)F)C(=O)Nc2c(Cl)ccc(Cl)c21 (stereo unspecified)	nt	nt	-14.0%	-10.2	nt
Cc1ccc(O)c(Nc2c3ccccc3nc3ccccc23)c1	-7.0%	6.9%	?	-35.7	10µM*
CCN1CCN(C(=O)c2ccc(Sc3ccccc3Cl)c([N+](=O)[O-])c2)CC1	?	157.9%	-16.2%	-11.1	-12.5%
COC(=O)C[C@@H]1C=C[C@H](NC(=O)Nc2ccc(OC)cc2)[C@@H](CO)O1	nt	nt	-14.4%	6.7	nt
COc1cccc(C(=O)N[C@@H](Cc2cccnc2)C(=O)N2CCC[C@H]2C(=O)NCCc2ccccc2Cl)c1	nt	nt	nt	-32.5	nt
COc1ccc(C(CNC(=O)c2oc3ccc(C)cc3c2C)N2CCOCC2)cc1 (stereo unspecified)	12.9%	nt	-23.7%	-1.3	nt
Cc1ccc(S(=O)(=O)c2cnc(SCC(=O)Nc3cc(C)cc(C)c3)nc2N)cc1	-7.3%	nt	?	-10.7	nt
COc1ccccc1N1C(=O)C2CCC(c3ccccc3)CC2C1=O (stereo unspecified)	-20.9%	-3.0%	22.4µM*	-17.6	4.4%
CCOc1cc(/C=C2\C(=O)ON=C2c2ccccc2)ccc1OC	1.4%	-35.1%	35.5µM*	71.0	12.6%
O=C1NNC(c2ccccc2)=N/C1=C\c1ccco1	-1.1%	25.5%	-18.8%	15.0	5.9%
O=C1ON=C(c2ccccc2)/C1=C/c1ccc(-c2ccccc2[N+](=O)[O-])o1	?	-51.0%	28.2µM*	-98.1*	0.7%
CCN(CC(=O)Nc1c(F)cccc1F)C(=O)/C=C/c1ccc2c(c1)OCO2	-2.2%	-7.2%	37.4%	-7.6	7.3%
N#C/C(=C\c1ccncc1)c1nc2c(s1)CCCC2	-0.5%	-13.3%	0.0%	-31.8	8.3%
O=C(CCc1nc2ccccc2c(=O)[nH]1)Nc1nnc(SCc2ccccc2F)s1	1.3%	-23.9%	12.3%	65.5	?
COc1cc(/C=C2\N=C(c3ccccc3)NNC2=O)cc(OC)c1OC	1.6%	-27.7%	3.3%	-81.1*	4.9%
CCCCCNC(=O)Cc1cc(=O)[nH]c(=O)[nH]1	?	50.1µM*	-20.6%	?	7.9%
CCOC(=O)c1ccc(Nc2nc(=O)c3cccnc3s2)cc1	-7.2%	-22.5%	50.5%	?	nt
CCOc1ccc(C(=O)NNC(=O)CN2C(=O)NC3(CCCC3)C2=O)cc1	-3.9%	-11.0%	2.8%	-101.9*	-1.5%
Cc1c(C(=O)NN)nn(-c2ccc(Cl)cc2)c(=O)c1C#N	-11.5%	-20.0%	12.6µM*	-36.5	14.1µM*
COc1ccc(CCNc2ncnc3onc(C)c23)c(OC)c1	6.3%	nt	12.6µM*	?	nt
Cc1ccc2nc(C)cc(Nc3ccc([N+](=O)[O-])cc3)c2c1	3.8%	-19.4%	-10.3%	?	3.55µM*
Cc1[nH]c2ccc(OC(F)(F)F)cc2c1CCNCc1cccc([N+](=O)[O-])c1	2.3%	15.6%	-19.1%	?	?
CCn1ncc(Br)c1C(=O)Nc1ccc(Cl)cn1	-0.2%	?	-8.1%	-64.7*	15.3%
CC(C)CN(C(=O)CN1CC=C(c2ccccc2)CC1)c1c(N)n(CC(C)C)c(=O)[nH]c1=O	-5.2%	-20.9%	-5.4%	-38.8	3.55µM*
O=C(NCCCN1CCOCC1)c1ccc(Sc2ccc(F)cc2)c([N+](=O)[O-])c1	-1.8%	64.3%	1.6%	21.5	?
CCOc1cc(/C=C2/C(=O)ON=C2C)ccc1OCc1ccc(F)cc1	0.8%	-11.7%	22.0%	-97.0*	?
CCN(C(=O)CN1CC=C(c2ccccc2)CC1)c1c(N)n(Cc2ccccc2)c(=O)[nH]c1=O	-3.3%	4.4%	-5.6%	-61.8*	-7.6%
CCOc1ccc(CCNC(=O)c2ccc3[nH]c(C)c(C)c3c2)cc1	1.3%	nt	-21.9%	0.0	nt
